Measured values published in PubChem BioAssay (NCI).
Compounds without any hit were thinned out: in the full panel of roughly 83,000, 20% have a hit.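 48-hour exposure, single concentration, 96-well plates; percent growth endpoint where 0 means no net growth. Active: below 10.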 Unmarked numbers belong to inactive results. The source made the active and inactive calls.

Columns and labels:
Assay in all cases: NCI-60 one-dose screen, 48 h (100 = growth as untreated, 0 = no growth, -100 = all killed)
Settings in all cases: 10 µM unless noted
[1] = system: DU-145 prostate
[2] = system: K-562 leukemia
[3] = system: MALME-3M melanoma
[4] = system: MDA-MB-231 breast
[5] = system: RXF 393 renal
[6] = system: SF-268 CNS
[7] = system: SF-295 CNS
[8] = system: SF-539 CNS
[9] = system: UACC-257 melanoma
[10] = system: M14 melanoma
[11] = system: HT29 colon
[12] = system: SNB-75 CNS
[13] = system: SNB-19 CNS
[14] = system: U251 CNS
[15] = system: PC-3 prostate
[16] = system: SK-MEL-5 melanoma
[17] = system: UACC-62 melanoma
[18] = system: LOX IMVI melanoma
[19] = system: SK-MEL-28 melanoma

SMILES | growth [1] | growth [2] | growth [3] | growth [4] | growth [5] | growth [6] | growth [7] | growth [8] | growth [9] | growth [10] | growth [11] | growth [12] | growth [13] | growth [14] | growth [15] | growth [16] | growth [17] | growth [18] | growth [19]
O=[N+]([O-])c1ccc(Sc2cccc[n+]2[O-])c2nonc12 | 50% | -21.7% (active) | 100% | 90.4% | 54.5% | 58.9% | 89.9% | 93.6% | 91.5% | 71.3% | 78.2% | 80.7% | 88.3% | 2.22% (active) | 41.8% | 72.3% | 50.6% | 2.14% (active) | 23.8%
CCN(CC)CCCC(C)Nc1c2ccc(Cl)cc2nc2ccc(O)cc12 (configuration not stated) | 41.3% | -3.7% (active) | 51.2% | 47.4% | -19.9% (active) | 58.5% | 61% | 15.6% | -58.4% (active) | 14.2% | 48.2% | 35.3% | 44.8% | 32.5% | 48.7% | 34.7% | 82.3% | 0.124% (active) | 57.5%
COc1cc(C2CC(=O)Nc3c2c(C)nn3-c2nc3ccccc3[nH]2)cc2c1OCC(=O)N2 (configuration not stated) | 111% | 89.3% | 117% | 55.8% | -0.584% (active) | 48.8% | 19.1% | 50.6% | 69.6% | 34.8% | 66.9% | 19.3% | 49.1% | 55.2% | 69.1% | 52.3% | 65.5% | 51.2% | 65.4%
O=C(Nc1cccc(Cl)c1)c1cc(N=Nc2ccc([N+](=O)[O-])cc2Cl)ccc1O | 116% | 26.3% | 43.7% | 64.1% | 29.6% | 90.6% | 55.1% | 54.2% | -1.95% (active) | 103% | 76.7% | 66.4% | 73.2% | 63.9% | 34.8% | 43.3% | 79.2% | 98.3% | 85.5%
O=Cc1ccc(O)c2ncccc12 | 41.9% | -23.6% (active) | 19% | 54.2% | 76.6% | 19.1% | 29.2% | 25.1% | 27.9% | 21.4% |  | 73.9% | 68.1% | 25.3% | 16.6% | 44% |  | -68.5% (active) | 38.6%
C#Cc1cccc(NC(=O)c2ccc(NC(=O)CCl)cc2)c1 | 42.4% [8.25 µM] | 7.87% [8.25 µM] (active) | -83.5% [8.25 µM] (active) | -22.8% [8.25 µM] (active) | 47.9% [8.25 µM] | -8.76% [8.25 µM] (active) | 75.4% [8.25 µM] | -94.7% [8.25 µM] (active) | 43.3% [8.25 µM] | -60.6% [8.25 µM] (active) | 34.5% [8.25 µM] | 32.2% [8.25 µM] | 8.27% [8.25 µM] (active) | -90.1% [8.25 µM] (active) | -46.6% [8.25 µM] (active) | -56.7% [8.25 µM] (active) | 7.2% [8.25 µM] (active) | -77.5% [8.25 µM] (active) | 54% [8.25 µM]
COc1cc2ncn3c(=O)c4c5c(sc4nc3c2cc1OC)CCCC5 | 105% | 146% | 89.8% | 90.6% | 105% | 94.3% | 101% | 99.2% | 119% | 91.2% | 91.8% | 85.1% | 93.2% | 98.7% | 87.6% | 102% | 93.4% | 98.6% | 106%
COc1ccc(C2C(c3nn[nH]n3)=C(N)Oc3c2ccc2ccccc32)cc1 (configuration not stated) | 88% | 19.2% | 63.7% | 31.5% | 76.3% | 72.1% | 77.8% | 73.7% | 89.8% | 58.4% | 127% | 39.9% | 67.3% | 73.3% | 65.5% | 57.5% | 45.9% | 63.5% | 57.4%
CCN1CCN(c2cc(C)nc(NCc3cc(Nc4ccnc5cc(Cl)ccc45)ccc3F)n2)CC1 | 50.7% | 4.69% (active) | 107% | 26.4% | 58.5% | 58% | 31% | 55.7% | 69.2% | -64.3% (active) | -5.84% (active) | 79% | 68.3% | 59.8% | 57.6% | -85.5% (active) | 86.3% | 8.07% (active) | 93.3%
COc1ccc2[nH]c(O)c(/C=c3/cc4c(c(-c5cc(OC)c(OC)c(OC)c5)n3)=Nc3ccccc3-4)c2c1 | 73.9% | 31.7% | 94.8% | 31.7% | 43.1% | 72.9% | 76.9% | 84.1% | 88.5% | 49.2% | 35% | 78.8% | 84.4% | 61.4% | 44.7% | 52.2% | 80.7% | 64.8% | 83.1%
O=C(/C=C/c1cccc(O)c1)c1cccc(-n2cc(-c3ccc4ccccc4c3)[nH]c2=O)c1 | -17.3% (active) | -40.4% (active) | -6.88% (active) | 14.7% | 29.8% | -6.97% (active) | 6.57% (active) | -88.3% (active) | 99.6% | 16.2% | -72.7% (active) | 4.8% (active) | -43.2% (active) | -86.6% (active) | 5.01% (active) | -2.25% (active) | 11.4% | -78.2% (active) | 42.9%
c1ccc(-c2nc([P+](c3ccccc3)(c3ccccc3)c3ccccc3)c(N3CCOCC3)o2)cc1 | 18.6% | 10.4% | 4.6% (active) | -14.8% (active) | -4.62% (active) | 18.3% | 0.0601% (active) | 6.52% (active) | -9.47% (active) | 4.76% (active) |  | 1.4% (active) | 8.73% (active) | 10.1% | 6.1% (active) | -93.1% (active) | -37.1% (active) | 4.66% (active) | 21.9%
COc1ccc(C(=O)COc2ccc(/C=C3\Oc4ccccc4C3=O)cc2)cc1 | 120% | 101% | 112% | 83.6% | 95.4% | 108% | 172% | 94.7% | 97.8% | 84.7% | 102% | 89.7% | 90.9% | 97.4% | 97.3% | 85.8% | 72.5% | 92.6% | 123%
NS(=O)(=O)c1cnccc1Sc1ccncc1S(N)(=O)=O | 102% | 76.3% | 91.1% | 111% | 108% | 107% | 130% | 93% | 111% | 100% | 113% | 96.6% | 105% | 107% | 94.9% | 105% | 99.4% | 101% | 117%
Cc1ccc(Nc2ccc(Nc3ccc(C)cc3)c3c2C(=O)c2cccc(O)c2C3=O)cc1 | 114% | 94.3% | 120% | 88.7% | 110% | 104% | 126% | 105% | 105% | 104% | 117% | 93.8% | 104% | 104% | 78.9% | 95.9% | 87.1% | 91.5% | 118%
